For 18 compounds, Potency results are on record in PubChem BioAssay (NCATS).

Records with an inconclusive call do not appear. A call without a number means that no potency is given here. Activity calls are given as the source filed them. Calls come from the whole dose curve; as a rule, active = well fitted inhibition curve with a large enough effect; inconclusive = small, poorly fitted or top-dose-only effect; inactive = no such curve, though single readings can be large or run the other way.

The experiment deals with Retinaldehyde dehydrogenase 3 (Homo sapiens) (UniProt P47895). Nature of the experiment: qHTS for Inhibitors of the Aldehyde Dehydrogenase Family (ALDH1A3) Primary screen (AID 2061315). Conditions: ALDH inhibition qHTS; series mostly up to 56 µM. Background: Quantitative high-throughput screening tests each substance at several concentrations.
Regarding `C[C@@H]1CC[C@]2(C(=O)O[C@@H]3O[C@H](CO[C@@H]4O[C@H](CO)[C@@H](O)[C@H](O)[C@H]4O)[C@@H](O)[C@H](O)[C@H]3O)CC[C@]3(C)C(=CCC4[C@@]5(C)CC[C@H](O)[C@](C)(C(=O)O)C5CC[C@]43C)[C@@H]2[C@]1(C)O` (stereo partly drawn), the Potency entry was “inactive”.
The same measure for `Cc1ccc(-c2ncc[nH]2)cc1NC(=O)c1ccc(OCc2ccccn2)cc1`: “inactive”; for `C[C@@H]1O[C@@H](O[C@H]2[C@H](O)[C@@H](O)[C@H](OC3CCC4(C)C5CCC(C)(C(CO)OC6OC(CO)C(O)C(O)C6O)CC5=CCC4C3(C)C)O[C@@H]2CO)[C@H](O)[C@H](O)[C@H]1O` (stereo partly drawn): “inactive”.
The same measure for `CN1CCN(c2ccc(Nc3cc(-c4cccc(-n5ccc6cc(C7CC7)cc(F)c6c5=O)c4CO)cn(C)c3=O)nc2)CC1`: “inactive”; for `C=C(C)[C@@H]1CC[C@](C)(O)[C@@H](OC(=O)c2ccccc2)C1`: “inactive”.
The same measure for `COC(=O)C[C@H]1C(C)(C)[C@H](OC(=O)c2ccccc2)C2CC3=C4CC(=O)O[C@@H](c5ccoc5)[C@]4(C)CCC3[C@@]1(C)C2=O` (stereo partly drawn): “inactive”.
Take `CC(=O)OC1C(C)C2C(OC3OC(CO)C(O)C(O)C3O)OC=C(C(=O)O)C2C1OC(=O)c1ccccc1` (stereo not drawn): the Potency entry is “inactive”.
The result for `CC(C)c1cc(C(=O)N2CC[C@@H](NC(=O)C3CC3)C2)n[nH]1` reads “inactive”.
Turning to `COC1C(OC(=O)/C=C/C=C/C=C/C=C/C(=O)O)CCC2(CO2)C1C1(C)OC1CC=C(C)C` (stereo not drawn), the Potency entry was “inactive”.
Turning to `COc1cc(/C=C/C(=O)O[C@@H]2C[C@@](O)(C(=O)O)C[C@@H](O)[C@@H]2O)ccc1O`, the Potency result was “inactive”.
The same measure for `CC(=O)OC/C(=C/C(=O)O)CC[C@@H]1C(C=O)=CC[C@@H]2C(C)(C)CCC[C@@]12C`: “inactive”; for `C=CCc1ccc(OC(C)Cc2ccc(OC)c(OC)c2)c(OC)c1` (stereo not drawn): “inactive”.
The result for `CC(C)C1NC(=O)C(CC2(O)c3ccccc3N3C(=O)C(Cc4ccccc4)NC32)NC1=O` (stereo not drawn) reads “inactive”; that for `CC(C#N)C(C)O[C@@H]1O[C@H](CO)[C@@H](O)[C@H](O)[C@H]1O` (stereo partly drawn), “inactive”; that for `C=CC1(C)C=C2C(=O)CC3C(C)(C)CCCC3(C(=O)O)C2(O)CC1` (stereo not drawn), “inactive”.
The result for `CC(=O)NC1C(OC2CCC3(C)C(CCC4(C)C3CC=C3C5CC(C)(C)CCC5(C(=O)O)C(O)CC34C)C2(C)C)OC(CO)C(O)C1O` (stereo not drawn) reads “inactive”; that for `COC(=O)c1cc(OC)cc(OC)c1C(=O)c1c(OC)cc2c(c1O)C1CCC(O)C(C)(O2)O1` (stereo not drawn), “inactive”.
`CC(C)=CCc1ccc(Oc2c(O)cc(C)cc2CO)c(C(=O)O)c1O`: the Potency result is “inactive”.
